Bioassay records: PubChem BioAssay, National Center for Advancing Translational Sciences (NCATS)
Pf growth 48h = P. falciparum growth inhibition at 48 hours (one generation); P. falciparum luciferase growth in erythrocytes, 48 h; Potency, µM (series often up to 28.7 µM), usual class: inhibitors; 310,000 tested, 5.9% active
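Luminescence readout; reporter = integrated firefly luciferase in P. falciparum. RBC culture at 2% hematocrit, 0.1% parasitemia final, 37 C/5% CO2; decreased signal taken as growth inhibition.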
AmpC detergent = blocks E. coli AmpC beta-lactamase in detergent assay; 370,000 tested, 0.041% active; P00811; Potency, µM (series often up to 114 µM), hits mostly inhibitors; AID 485294; AmpC hydrolysis of nitrocefin, absorbance 480 nm, 0.01% Triton; note: nearly all actives have a fitted effect of over 25% in size
Target sequence (P00811 whole entry, looked up): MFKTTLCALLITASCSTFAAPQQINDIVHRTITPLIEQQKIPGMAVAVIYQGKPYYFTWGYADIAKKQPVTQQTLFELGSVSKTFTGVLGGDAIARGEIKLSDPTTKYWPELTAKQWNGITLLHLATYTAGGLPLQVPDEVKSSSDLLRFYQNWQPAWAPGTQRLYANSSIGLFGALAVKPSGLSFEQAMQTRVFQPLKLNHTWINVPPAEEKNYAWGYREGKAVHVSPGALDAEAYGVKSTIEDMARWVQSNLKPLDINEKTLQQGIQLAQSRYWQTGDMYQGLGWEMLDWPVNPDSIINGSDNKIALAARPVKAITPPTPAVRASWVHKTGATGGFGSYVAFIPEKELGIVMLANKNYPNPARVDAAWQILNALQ
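AmpC (5.3 nM in the dispensed reagent) in 20 mM phosphate pH 7.0 with 0.01% (detergent screen) or 0.0001% Triton X-100 was preincubated with compounds for 15 min at room temperature. Nitrocefin was then added from an 800 uM solution, and hydrolysis was followed at 480 nm.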
AMA1-RON2 inh = inhibitors of Plasmodium falciparum AMA1-RON2 interaction; AlphaScreen AMA1-biotinylated RON2 peptide binding; Potency, µM (series often up to 58.2 µM), actives largely listed as inhibitors; 360,000 tested, 0.2% active; AID 720542; note: nearly all actives have a fitted effect of over 45% in size
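AMA1 (3D7) with his tag at 25 nM final met compounds first, then biotinylated RON2 peptide at 25 nM; detection used donor plus acceptor beads, 10 µg/mL apiece, read by AlphaScreen after 30 min at room temperature.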
Pf growth 96h = P. falciparum growth inhibition at 96 hours. P. falciparum luciferase reporter growth, 96 h. Potency, µM (top dose mostly 28.7 µM), usual class: inhibitors. 320,000 tested, 6.9% active. AID 504834
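P. falciparum expressing integrated firefly luciferase grown in erythrocytes (2% hematocrit, 0.05% parasitemia final) with compounds for 96 hours at 37 C, 5% CO2. Growth inhibition read as loss of luminescence after adding luciferase detection reagent.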
AmpC inh no detg = inhibitors of E. coli AmpC beta-lactamase without detergent | P00811 | AmpC nitrocefin hydrolysis, absorbance 480 nm, 0.0001% Triton | Potency, µM (series often up to 57.1 µM), actives largely listed as inhibitors | 330,000 tested, 0.52% active | AID 485341; note: nearly all actives have a fitted effect of over 20% in size
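AmpC (5.3 nM in the dispensed reagent) in 20 mM phosphate pH 7.0 with 0.01% (detergent screen) or 0.0001% Triton X-100 was preincubated with compounds for 15 min at room temperature. Nitrocefin was then added from an 800 uM solution, and hydrolysis was followed at 480 nm.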
HCV inhibitor = blocks hepatitis C virus; Huh7.5.1 HCVcc-Cre infection, luciferase reporter, 44 h; Potency, µM (top dose mostly 41.8 µM), hits mostly inhibitors; 340,000 tested, 3.4% active; AID 651820
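A cell-based infection assay in which seeded cells (1,000 per well) receive test compound after 4 h, are inoculated with HCVcc-Cre at approximately 0.5 moi, and are incubated 44 h before luminescence detection.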
Hits are given with their value; - = inactive; ? = inconclusive; . = no result given; [ ] = another dose, or the depositor's remark. A selection: hits, their analogues and other compounds. The true share with any hit is near 11%. Calls come from the whole dose curve; as a rule, active = well fitted curve in the direction sought with a large enough effect; inconclusive = small, poorly fitted or top-dose-only effect, or another doubt; inactive = no such curve, though single readings can be large; an effect the other way counts as inactive or inconclusive.

SMILES | Pf growth 48h | AmpC detergent | AMA1-RON2 inh | Pf growth 96h | AmpC inh no detg | HCV inhibitor
O=C(NCc1ccc(Cl)cc1)NC1COc2ccccc2C1 (stereo not drawn) | . | - | . | . | . | .
COc1ccc(Oc2c(C(F)(F)F)oc3c(CN4CCCC(C)C4)c(O)ccc3c2=O)cc1 (stereo not drawn) | . | - | . | . | . | .
COc1ccc(OCCSc2ccc(S(=O)(=O)N3CCCC3)cn2)cc1 | ? | - | - | ? | ? | 11µM
N#Cc1ccccc1OCC(=O)N(C1CCCCC1)C1CCS(=O)(=O)C1 (stereo not drawn) | - | ? | - | - | - | -
O=C1COc2cc(S(=O)(=O)CCC(=O)NC3CCCCC3)c(Cl)cc2N1 | . | - | . | . | . | .
CCn1c(=O)n(-c2ccc3c(c2)OCO3)c2nc(-c3ccc(C(C)C)cc3)nc(C(N)=O)c21 | . | - | . | . | . | .
c1ccc2nc(-c3ccc(N4CCOCC4)cc3)ccc2c1 | - | - | - | - | - | ?
C=C1CCC2C(C)(C)[C@H](O)CC[C@@]2(C)[C@@H]1COc1cc(=O)oc2ccccc12 (stereo partly drawn) | ? | ? | - | 14.7µM | - | -
COc1cc2cc(CN(Cc3nnnn3Cc3ccco3)C3CCCCC3)c(=O)[nH]c2cc1OC | 8.3µM | ? | - | . | - | -
COc1ccc(NC(=O)C(Cl)=C(Cl)Cl)cn1 | ? | ? | - | ? | - | 10µM
Cc1ccc(-c2nc3ccccc3[nH]2)cc1NC(=O)c1ccc2c(c1)OCO2 | ? | - | - | ? | - | 11µM
Cc1ccccc1/C=N/Nc1nc2ccccc2[nH]1 | ? | - | - | - | - | -
Cc1cccc2sc(NC(=O)c3ccc(Cl)s3)nc12 | . | ? | - | 13.1µM | - | 10µM
COc1ccc(CNc2ccc3c(c2)ncn3-c2ccccc2OC)cc1 | 15µM | - | ? | 13µM | - | ?
Cn1c(=NC(=O)c2ccc(S(=O)(=O)N3CCCC3)cc2)sc2cc(F)ccc21 | . | - | . | . | . | .
Cc1ccc(C(O)(C(=O)NN(C(=O)c2ccccc2)c2ccccc2)c2ccc(C)cc2)cc1 | - | - | - | - | - | -
O=C(Nc1ccc(F)cc1F)c1c(C(F)(F)F)ccnc1Oc1ccc(Cl)cc1 | ? | - | - | ? | - | -
O=C(Nc1ccc(S(=O)(=O)N2CCCc3ccccc32)cc1)C1CCCO1 (stereo not drawn) | ? | - | - | - | - | -
N#Cc1c(Cl)nsc1NC(=O)c1ccccc1 | ? | - | - | - | - | 14.1µM
COC(=O)c1cccc(NC(=O)CN2CCOCC2)c1 | - | - | - | 10.4µM | - | -
N#C/C(=C\c1cn(-c2ccccc2)nc1-c1cccnc1)c1nnc2n1CCCCC2 | . | - | - | 8.3µM | - | -
Cc1nc(N)sc1-c1csc(Nc2ccc(S(N)(=O)=O)cc2)n1 | - | - | - | - | - | 10µM
CCc1cccc(NC(=O)CCc2nc3cccnc3n2Cc2ccc(OC)cc2)c1 | . | - | . | . | . | .
CCCC1N=C2c3ccccc3N=C(SCC(=O)NCCc3ccc(Cl)cc3)N2C1=O (stereo not drawn) | . | - | . | . | . | .
CN1CCCC(CC2c3ccccc3Sc3ccccc32)C1 (stereo not drawn) | 9.3µM | - | - | ? | - | 2.8µM
SMILES | Pf growth 48h | AmpC detergent | AMA1-RON2 inh | Pf growth 96h | AmpC inh no detg | HCV inhibitor
CCOCCc1nn2c(=O)cc(COC(=O)c3ccc(NC(=O)c4cccs4)cc3)nc2s1 | . | - | . | . | . | .
Cc1ccc(-c2nnn(CC(=O)N(Cc3ccco3)C(C(=O)NC(C)(C)C)c3ccc(C)o3)n2)o1 (stereo not drawn) | ? | - | - | - | - | 11µM
CCOc1ccc(CNS(=O)(=O)c2c(C(=O)N3CCCCCC3)c(C)n(C)c2C)cc1OC | . | - | . | . | . | .
COc1ccc(N(CC(=O)NCCSCc2ccco2)S(=O)(=O)c2ccccc2)cc1OC | - | - | - | 12µM | - | -
Cc1ccc(/C=C2/Sc3ccccc3N(CC(=O)NCC3CCCO3)C2=O)cc1 (stereo not drawn) | - | - | - | - | - | ?
O=C(CN1C2CCCC1CC(NC(=O)c1ccccc1)C2)Nc1ccccc1 (stereo not drawn) | ? | - | - | 8.3µM | - | -
CN(Cc1ccccc1)c1ccc2nnc(-c3ccccc3)n2n1 | 4.1µM | - | - | ? | - | -[8.37 µM]
C#CCN1C=CC(=O)[C@@H](O)[C@H]1c1ccccc1Br | . | . | - | . | . | 5.6µM
O=C(NCc1cccnc1)c1ccc(-c2cc(Cl)ccc2Cl)o1 | ? | - | - | 11.7µM | - | ?
CCOc1ccc(/C=C2\SC(=S)NC2=O)cc1OC | - | - | - | 13µM | - | -
Cn1c(=O)c2c(nc(NCc3ccc4c(c3)OCO4)n2Cc2ccccc2Cl)n(C)c1=O | - | - | - | - | - | -
CCn1cc[n+](C)c1P(c1ccccc1)c1ccccc1 | 1.3µM | - | - | ? | - | -
COc1cc(C(=O)NCC(c2cccs2)N2CCc3ccccc32)cc(OC)c1OC (stereo not drawn) | ? | - | ? | - | - | ?
COc1ccc2c(C)cc(SCC(=O)Nc3cc(C(N)=O)cc(C(N)=O)c3)nc2c1 | - | - | - | ? | - | 4µM
CC(C)CC1(C(=O)NCCc2c[nH]c3ccccc23)C=CCN1C(=O)c1ccccc1 (stereo not drawn) | ? | ? | - | 10µM | - | -[8.37 µM]
O=c1c(Cc2ccc(Cl)cc2)c(O)ccn1Cc1cccc(Cl)c1 | ? | - | - | - | - | -
Cc1cc(C)n(CCC(=O)N/N=C/c2ccc(O)cc2)n1 | - | - | - | - | - | -
COc1ccc2c(C)nc(Nc3nc(-c4ccccc4)cc(=O)[nH]3)nc2c1 | - | - | - | - | - | 5.6µM
O=C(O)c1ccc(NC(=O)c2cn(-c3ccccc3)nc2-c2cccc(Cl)c2)cc1 | - | - | - | 11.7µM | - | -
Cc1ccc(/C=N/NC(=O)Cc2ccc(O)cc2)s1 | - | - | - | 7.4µM | - | -
CCc1ccc(OCc2cc(=O)n3cc(C)sc3n2)cc1 | . | - | . | . | . | .
Cc1ccc(C)c(S(=O)(=O)N2CCCOC2CNC(=O)C(=O)NCCc2ccco2)c1 (stereo not drawn) | - | - | - | 13.1µM | - | -
CCCn1c2ccccc2c2cnn(CC(=O)NCC3CCN(Cc4ccc(F)cc4)CC3)c(=O)c21 | . | - | . | . | . | .
C[C@]12CCC3C(CC[C@H]4C[C@H](O)CC[C@]34C)C1C[C@@H](O)[C@@H]2O (stereo partly drawn) | . | . | - | . | - | -
O=C(CSc1nc(Nc2ccccc2)nc(N2CCOCC2)n1)Nc1ccc([N+](=O)[O-])cc1 | 12µM | ? | - | . | - | 11µM
SMILES | Pf growth 48h | AmpC detergent | AMA1-RON2 inh | Pf growth 96h | AmpC inh no detg | HCV inhibitor
CCN(c1cccc(C)c1)c1ncnc2c1cnn2-c1cccc(Cl)c1 | . | - | . | . | . | .
Cc1ccc(-n2c3c(cc(C(=O)Nc4cccc(Cl)c4)c2=O)C(=O)CC(C)(C)C3)cc1 | . | - | . | . | . | .
COc1ccccc1NC(=O)CN1C(=O)c2cccc3cccc1c23 | . | - | . | . | . | .
O=C(CSc1nnc(-c2ccccc2Br)o1)N1CCc2ccccc2C1 | - | - | - | 3.29µM | - | -
CCN1CCc2c(sc(NC(=O)c3ccc(S(=O)(=O)N4CCCC(C)C4)cc3)c2C(=O)OC)C1 (stereo not drawn) | . | - | . | . | . | .
CCOc1ccc(NC(=O)c2nnn(-c3ccc(F)c(Cl)c3)c2C)cc1 | . | - | . | . | . | .
Cc1ccc(CNc2ncnc3cc(Cl)ccc23)cc1 | ? | - | - | ? | - | 11µM
